Assay in all cases: NCI-60 one-dose screen, 48 h (100 = growth as untreated, 0 = no growth, -100 = all killed)
Common to all, as to conditions: 10 µM

Assay [1] relates to HT29 colon.
In assay [2] the test system is SNB-75 CNS.
Assay [3] deals with SNB-19 CNS.
The subject of assay [4] is U251 CNS.
Assay [5] concerns SK-MEL-5 melanoma.
Assay [6] relates to UACC-62 melanoma.
The test system of assay [7] is LOX IMVI melanoma.
Assay [8] deals with SK-MEL-28 melanoma.
For assay [9], the system named is SK-MEL-2 melanoma.
For assay [10], the system named is PC-3 prostate.

About 83,000 compounds went through this panel and 20% of them were active in at least one assay; those are over-represented in the sample as a whole.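 Each cell line was grown in a 96-well plate and treated with one concentration of compound for 48 hours. Values below 10 were considered active.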 A number with no mark means an inactive call. The source made the active and inactive calls.

Turning to `N#CCCN1C/C(=C/c2ccc(Br)cc2)C(=O)/C(=C/c2ccc(Br)cc2)C1`, the growth in [1] was -33.8% (active); in [2], 33.3%; in [3] it was -46.6% (active); in [4], -80.8% (active); in assay [5], 1.94% (active); in [6], -75% (active). Besides, the growth in assay [7] is -71.3% (active); in assay [8], -36.8% (active); in assay [9], 5.41% (active).
Consider `O=C(N/N=C/c1cc2ccccc2c2ccccc12)c1cc(O)c(O)c(O)c1`, for which the growth is 94.8% in assay [1]; 56.4% in [2]; 50.6% in assay [3]; 20.3% in assay [4]; 52.9% in assay [5]; 41.5% in assay [6]. Also, the results for the growth in [7] and in assay [8] were 47.2% and 55.6%, respectively.
Consider `COc1cc2cc3c(nc2cc1OC)CCN3Cc1ccc(NC(=O)Nc2ccc(F)cc2F)cc1`, for which the growth was 103% in [1]; 86.4% in assay [2]; 76.8% in assay [3]; 91.8% in [4]; 86.1% in assay [5]; 69% in assay [6]. Also, the growth is 88.6% in [7], 95.7% in [8] and 88.2% in assay [9].
As to `COc1ccc(OC)c(/C=C/c2nc(SC)n(-c3ccc(Cl)cc3)n2)c1`, the growth was 90.3% in assay [1]; 72.1% in assay [2]; 81.4% in assay [3]; 78.1% in [4]; 53.4% in assay [5]; 49.5% in assay [6]. The growth was 83.3% in [7], 85.1% in assay [8] and 88.5% in [9].
Turning to `O=C(Nc1nc2ccc(F)cc2s1)c1cc(-c2ccc(F)cc2)n2nc(-c3ccccc3)cc2n1`, the growth was 92.7% in [1]; 70.7% in [2]; 88% in [3]; 102% in [4]; 68.3% in assay [5]; 66.3% in assay [6]. Also, the growth in [7] is 85.9%; in [8] it was 58.1%; in assay [9], 111%.
In the case of `COc1ccc(/C=C2/CN(CCC#N)C/C(=C\c3ccc(OC)cc3)C2=O)cc1`, the growth was -37.6% (active) in assay [1]; 51.4% in assay [2]; 59.6% in assay [3]; -28.3% (active) in assay [4]; -0.858% (active) in [5]; -27.5% (active) in assay [6]. Also, the values for the growth in assay [7], in assay [8] and in [9] were -53.7% (active), 6.16% (active) and 57.3%, respectively.
Turning to `CC(C)(C#N)Nc1ccccc1`, the growth in assay [1] was 99.5%; in [2], 79.5%; in assay [3], 98.9%; in [4], 95.4%; in assay [10] it was 108%; in assay [6], 98.5%. Besides, the growth in assay [7] was 97.8%; in assay [8] it was 111%; in [9] it was 109%.

The values above are taken from PubChem BioAssay (NCI).
